118 compounds from PubChem BioAssay AID488969 (Vanderbilt High Throughput Screening Facility, 2010) can be followed below.

The full ranking holds about 110,000 compounds; the median of “z-score” is about -0.1, and the highest 2% start at about 2. This is one part of a sample in which the highest values are shown more often than they occur. The source made the active and inactive calls.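 How the source made its calls: active means z-score in the third read window above 3 or below -3; inactive means the rest.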

The target of this test is Metabotropic glutamate receptor 8 (Rattus norvegicus) (UniProt P70579). Description: mGluR8 Gi/Go-coupled signaling modulation – cell-based, rat, thallium flux, HTS, primary screen (AID 488969). The settings on record: HEK293 rat mGluR8, GIRK (G protein-gated inwardly rectifying potassium channel) thallium flux, FluoZin2; at 10 µM; stronger effect = higher value; submaximal glutamate (EC20) added with thallium.
Chain of Metabotropic glutamate receptor 8 (Rattus norvegicus) (P70579 whole entry, looked up): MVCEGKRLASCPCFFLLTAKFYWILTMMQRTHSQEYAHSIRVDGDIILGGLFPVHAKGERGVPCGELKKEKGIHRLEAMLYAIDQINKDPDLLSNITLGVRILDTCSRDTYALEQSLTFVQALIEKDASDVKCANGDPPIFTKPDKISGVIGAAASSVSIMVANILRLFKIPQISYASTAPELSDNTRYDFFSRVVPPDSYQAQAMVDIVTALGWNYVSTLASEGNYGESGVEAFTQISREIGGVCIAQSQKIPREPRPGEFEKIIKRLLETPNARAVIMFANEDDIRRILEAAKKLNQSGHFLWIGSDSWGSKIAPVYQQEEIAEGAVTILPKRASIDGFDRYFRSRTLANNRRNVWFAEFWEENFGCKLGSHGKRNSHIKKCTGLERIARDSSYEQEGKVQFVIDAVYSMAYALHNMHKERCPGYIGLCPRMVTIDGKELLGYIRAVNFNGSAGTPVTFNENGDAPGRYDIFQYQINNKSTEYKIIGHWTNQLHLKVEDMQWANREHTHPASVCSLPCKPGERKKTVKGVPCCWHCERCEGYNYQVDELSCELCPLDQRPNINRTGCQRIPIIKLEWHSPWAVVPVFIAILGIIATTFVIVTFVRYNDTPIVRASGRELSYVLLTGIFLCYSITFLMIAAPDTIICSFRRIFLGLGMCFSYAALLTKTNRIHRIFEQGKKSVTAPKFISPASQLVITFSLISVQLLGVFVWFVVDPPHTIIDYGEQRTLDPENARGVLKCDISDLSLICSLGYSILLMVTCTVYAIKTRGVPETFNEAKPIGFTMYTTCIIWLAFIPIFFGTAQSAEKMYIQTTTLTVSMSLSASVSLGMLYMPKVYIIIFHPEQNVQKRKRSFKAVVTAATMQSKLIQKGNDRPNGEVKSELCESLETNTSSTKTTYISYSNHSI
In turn, `Cc1nn(-c2ccccc2)c(Cl)c1C(=O)OC(C)C(=O)Nc1ccc2c(c1)OCO2` (stereo not drawn) registered a z-score of -0.936.

Compound `O=C(NCc1ccccn1)C1CCN(Cc2cnn(-c3ccccc3)c2-n2cccc2)CC1` yielded a z-score of -0.0285.

Compound `CC(CN1CCN(C)CC1)OC(=O)c1ccc(Cl)cc1Cl` (stereo not drawn) yielded a z-score of 0.335. For the compound `CC(C)(C)C(=O)/C=c1\[nH]c(=O)/c(=C\c2ccc(F)cc2)s1`, the z-score is 5.06 (active). For `Cc1ccc(C(=O)N(Nc2nc3ccccc3s2)C(=O)c2ccc(C)cc2)cc1` the value was 0.0589; for `Cn1nnnc1SCC(=O)Nc1ccccc1C(=O)NC1CC1`, 0.311; for `O=C(CSc1nnnn1-c1cccnc1)Nc1ccc(OCc2ccccc2)cc1`, -0.183.

As for `CCN(CC)C(=O)NC(c1ccc(C)c(F)c1)C(Cl)(Cl)Cl` (stereo not drawn), the z-score came to -0.501. Take `O=C(c1ccc(Cl)c([N+](=O)[O-])c1)N(Cc1ccccc1)C1CCS(=O)(=O)C1` (stereo not drawn): the z-score was 2.

`Cn1cc(-c2nnnn2-c2ccc(Cl)cc2)c(C(F)(F)F)n1` returned a z-score of 0.131. As for `N#Cc1cc2cc3c(cc2nc1N1CCOCC1)OCO3`, the z-score worked out at -0.918.

As for `COc1ccc(Cn2nnnc2C(c2ccccc2Cl)N2CCN(C3CCCC3)CC2)cc1` (stereo not drawn), the z-score is 1.79.

The compound `C/C(=N\NC(=S)NC(C)C)c1ccc(-n2ccnc2)cc1` registered a z-score of -0.306.

`Oc1ccc(CN2CCc3ccccc3C2)c2cccnc12` had a z-score of 0.165. `Cc1ccc(NC(=O)CN2C(=O)S/C(=C\C(=O)Nc3ccc(Cl)cc3)C2=O)cc1` gave a z-score of -0.0557. For `CCC(C)N=C1SCC(C)(/C=N/O)S1` (stereo not drawn) the value was -0.0708; for `O=C(COc1ccccc1O)Nc1ccc(Cl)cc1`, -0.0165. `Cn1nnnc1SCC(=O)N(C1CCCCC1)C1CCCCC1`: the z-score was 2.45. Take `O=C(COc1ccc(Cl)cc1Cl)NNC(=S)Nc1ccc(F)cc1`: the z-score is 7.82 (active). Consider `CCn1c(N2CCN(C(=S)NCC(C)C)CC2)nc2ccccc21`, for which the z-score is -0.148. Next, `COc1ccc(/C=C/C(=O)NC(=S)NN2CCCCC2c2cccnc2)cc1OC` (stereo not drawn): 0.0576; `S=C(NCCc1ccccc1)Nc1ccc(Cl)cc1Cl`: 1.43; `CCOC(=O)c1c(NS(=O)(=O)c2ccc(Br)cc2)sc2c1CCC2`: 16.1 (active). As to `CC(C)c1nnc(SCC(=O)NCc2ccc3c(c2)OCO3)n1C`, the z-score is -0.49. For `CCn1nnc(NC(=O)COc2cc(C)ccc2C(C)C)n1` the value was -0.0287; for `CCN(CC)S(=O)(=O)c1ccc(C(=O)NCc2ccc3c(c2)cc(C)n3C)cc1`, -0.388; for `O=C(c1ccco1)N1CCN(S(=O)(=O)c2ccc3[nH]c(=O)oc3c2)CC1`, 0.249. Compound `O=C(CSc1c[nH]c2ccccc12)NCc1ccc2c(c1)OCO2` gave a z-score of 2.27. In turn, `CC(Oc1ccc(Cl)cc1Cl)C(=O)NCCN1CCOCC1` (stereo not drawn) registered a z-score of 0.00607. Consider `CC(C)(C)C(=O)NC(=S)N1CCCC1`, for which the z-score was -0.128. In the case of `Cc1c(C(=O)NN)nc2ccccn12`, the z-score is -0.145. `O=C(Nc1nnc(C2=COCCO2)o1)c1ccc(Cl)cc1`: the z-score was 0.709. In turn, `C=CCONC(=O)c1cc(OCC(F)(F)F)ccc1OCC(F)(F)F` returned a z-score of -0.0898. `NC(=O)N1CCN(C(=O)c2ccco2)CC1` came in with a z-score of 0.536. As to `Cc1ccc(OCC(O)Cn2c3ccccc3c3ccccc32)cc1` (stereo not drawn), the z-score worked out at -0.222. For the compound `COC(=O)c1ccc(/C=N/N2CCN(Cc3ccccc3)CC2)cc1`, the z-score was found to be -0.196.

`CC1CCCC(NC(=O)Cn2cc3c(n2)CCCCC3)C1C` (stereo not drawn) registered a z-score of 0.237. Next, `COc1ccc(-c2noc(CCC(=O)NCC3CCN(Cc4cccc(C)c4)CC3)n2)cc1`: 0.183; `C=CCOn1c(=O)c(-c2cccs2)[n+]([O-])c2ccccc21`: 3.49 (active); `CC1=CC(=O)OC1Cc1ccncc1` (stereo not drawn): 14.2 (active). In the case of `O=C(COc1ccc(OCc2ccccc2)cc1)NC1CCOC1=O` (stereo not drawn), the z-score is -0.0067. Next, `COc1ccc(CC(=O)NCCc2ccc(S(N)(=O)=O)cc2)cc1`: 0.445; `CC1(C)CC2CC(C)(CN2C(=S)NC(=O)c2ccccc2Cl)C1` (stereo not drawn): 8.8 (active); `CN(CC(=O)Nc1ccc(F)c(F)c1F)C(=O)/C=C/c1ccc(Cl)cc1`: -0.265. Compound `CC(=O)c1ccc(Oc2ccc(C(C)=O)cc2)cc1` registered a z-score of -0.0838. For the compound `Cc1cc([N+](=O)[O-])c(C(C)(C)C)cc1N`, the z-score is 1.32. `COc1ccc(NC(=S)NCc2ccco2)cc1` yielded a z-score of -0.0213.

As for `O=C(NC(=S)Nc1ccc(N2CCCC2)cc1)c1ccccc1[N+](=O)[O-]`, the z-score came to 0.0592.

In the case of `CC(=O)c1ccc(OCC(O)CN2CCCC(C)C2)cc1` (stereo not drawn), the z-score was -0.0491. Take `Cc1nn(Cc2ccc(Cl)cc2)c(C)c1NC(=O)C1CC=CCC1C(=O)O` (stereo not drawn): the z-score is -0.0201.

`COc1ccc(NC(=O)Cn2nnc(-c3ccccc3F)n2)cc1Cl` showed a z-score of 0.202. For `CN1CCN(C(=O)Nc2cccc3ccccc23)CC1`, the z-score is 3.3 (active).

As for `CN(C)c1ccc(/C=C/c2nnnn2-c2ccccc2)cc1`, the z-score was determined as -0.556.

The compound `COCC(C)NC(=O)c1ccccc1OC(C)=O` (stereo not drawn) came in with a z-score of -0.44. `CN(Cc1nc(-c2ccncc2)no1)S(=O)(=O)c1ccccc1` displayed a z-score of 0.00952. Next, `Cn1c(SCC(=O)NCc2ccco2)nc2ccccc2c1=O`: -0.354; `CCOC(=O)COc1ccc(S(=O)(=O)NCc2cccnc2)cc1`: 0.014. For `CCCOc1ccc(C2=NNC(c3cccs3)=Nc3ccc(OC)cc32)cc1` the value was -0.471; for `CCC1CCCCN1C(=O)CSc1nnc(-c2ccco2)o1` (stereo not drawn), 11.1 (active). For `C=CCNC(=S)NNC(=O)c1ccc(OCCCC)cc1`, the z-score is -0.162. The compound `NC(=O)SCC(=O)Nc1cccc(Cl)c1` came in with a z-score of 2.86.

As to `CCOC(=O)C1=C(CSc2nc(-c3ccccc3)ccc2C#N)OC(N)=C(C#N)C1c1ccccc1` (stereo not drawn), the z-score stood at 2.03. For `Cc1ccc(C(=O)N/C(=C\c2ccccc2)C(=O)OCc2ccccc2)cc1`, the z-score is -0.52. On to `Cc1csc(NC(=O)CSc2nnc(CCNC(=O)c3ccc(Cl)c(Cl)c3)n2C)n1`, for which the z-score is -0.837. Next, `CC(C)CC(C(=O)Nc1oc(-c2ccccc2)c(-c2ccccc2)c1C#N)N1C(=O)c2ccccc2C1=O` (stereo not drawn): -0.151. Regarding `Cc1nnc(SCC(=O)N2CCCc3ccccc32)[nH]c1=O`, the z-score was -0.411. In turn, `Nc1nnc(Cc2ccccc2)s1` showed a z-score of -0.122. Turning to `CN(c1ccc([N+](=O)[O-])cc1C(=O)Nc1ccccc1)C1CCCCC1`, the z-score was found to be -0.377.

On to `Cc1nn(C)c(Cl)c1NC(=O)OCc1ccccc1`, for which the z-score turned out to be -0.064. `O=C(COc1cccc2ccccc12)NNC(=O)CSCCO` registered a z-score of -0.199. In turn, `Cc1ccc(S(=O)(=O)CC(C)N2CCN(C3CCCCC3)CC2)cc1` (stereo not drawn) registered a z-score of 1.44. `CCCNC(=O)CS(=O)(=O)Cc1nc(-c2cccc(OC)c2)oc1C` showed a z-score of 0.16.

Consider `c1ccc(CN2C3=NCCCN3c3ccccc32)cc1`, for which the z-score amounted to 2.93. Compound `CCOC(=O)Nc1cc(C)ccc1OC` registered a z-score of 0.0736. As to `CCOC(=O)C1=C(C)N(c2ccc(OC)cc2)C(=O)/C1=C\c1cccs1`, the z-score was -0.132. With `Cc1ccc(-n2[nH]c(C)c(/C=N/n3c(C)nc4ccccc4c3=O)c2=O)cc1`, the z-score was 0.177.

As for `CCc1nnc(NC(=O)CSc2nnc(-c3c[nH]c4ccccc34)n2CC)s1`, the z-score was 5.79 (active). Next, `Cc1nc(NC(=O)c2ccc(Cl)cc2)sc1-c1csc(Nc2cccc(F)c2)n1`: -0.184; `CCOC(=O)c1nn(-c2ccc(F)cc2)c2nc(Nc3ccccc3)cc(=O)n12`: -0.123; `O=C(NC(=S)Nc1cccc(Cl)c1N1CCCCC1)c1ccco1`: 5.38 (active). With `S=C(Nc1ccccc1)Nc1nc2ccccc2n1CCOc1ccc(Br)cc1`, the z-score was 1.24. As for `Cc1ccc(C2CC2c2n[nH]c(=S)n2-c2ccc(Cl)cc2)cc1` (stereo not drawn), the z-score was 2.95. For `Oc1cnc2ccccc2c1CN1CCOCC1` the value was -0.0791; for `CCOC(=O)c1c(C)nc2sc3c(=O)n(-c4ccc(C(C)=O)cc4)cnc3c2c1-c1ccc(Cl)cc1`, -0.533. Compound `Cc1cc(NC(=O)c2ccc(COc3ccc(Cl)c(C)c3)o2)no1` gave a z-score of -0.225.

`O=C(Nc1cccc(C(F)(F)F)c1)c1cc(-c2cccs2)on1` returned a z-score of -0.52. The compound `Cc1cc(Cl)ccc1OCC(=O)Nc1ccccc1N1CCOCC1` gave a z-score of 2.81. For `Cc1cc(C(=O)CSc2n[nH]c(N)n2)c(C)n1-c1ccc(F)cc1`, the z-score is -0.628.

As for `COC(=O)c1cc(OC)c(OC)cc1NC(=O)Nc1ccccc1OC`, the z-score is -0.56.

`CN(C)/C=C/C(=O)/C=C/c1cn(-c2ncc(C(F)(F)F)cc2Cl)c2ccccc12`: the z-score was 5.57 (active).

`Cc1ccnc(N(C(=O)c2cccs2)C(=O)c2cccs2)c1` displayed a z-score of -0.0449. Compound `Cc1cc(Nc2cccc([N+](=O)[O-])c2)n2c(nc3ccccc32)c1C#N` had a z-score of 0.0405. Consider `N#Cc1cc2c(nc1SCC(N)=O)CCCCC2`, for which the z-score is -0.0763. The compound `CCOC(=O)c1c(C)[nH]c(C(=O)COC(=O)c2ccccc2NC(=O)c2ccco2)c1C` came in with a z-score of -0.00749. `O=C1c2ccccc2NC(c2cccc(Cl)c2)N1N=C1CCCCCC1` (stereo not drawn) showed a z-score of -0.359. The compound `CCCCS(=O)CC(CS(=O)CCCC)OC(=O)c1ccccc1` (stereo not drawn) returned a z-score of 0.895.

In turn, `Cc1cc(C(=O)COc2ncnc3sccc23)c(C)n1C1CC1` showed a z-score of -0.349. With `CN1CCN(Cc2cccc(Oc3ccccc3)c2)CC1`, the z-score is 0.0807.

`CNC(=S)N/N=C(\C)c1ccc(-n2ccnc2)cc1` showed a z-score of -0.579. `CSc1ccccc1C(=O)Nc1cccc(C)c1` returned a z-score of -0.792.

`O=C(c1cc2ccccc2c(=O)o1)N1CCCC1` yielded a z-score of 0.79. Turning to `CCCCc1ccc(-c2csc(/C(C#N)=C/c3ccco3)n2)cc1`, the z-score was -0.275. Next, `Cc1cc(C)c(S(=O)(=O)c2ccccc2C)c(Cl)n1`: -0.119.

With `COCCNCCOc1ccccc1-c1ccccc1`, the z-score is 3.67 (active). In the case of `COc1ccc([N+](=O)[O-])cc1NC(=O)C(C)Sc1ccc(C)cc1` (stereo not drawn), the z-score was -0.545. The compound `Oc1cccc(/C=N/Nc2cc(N3CCOCC3)nc(N3CCOCC3)n2)c1` yielded a z-score of -0.242. On to `c1ccc(-c2csc3ncn4nnnc4c23)cc1`, for which the z-score was -0.177. For `CC(=O)N/C(=C/c1ccc(OS(=O)(=O)c2ccc(C)cc2)cc1)C(=O)NCCO`, the z-score was -0.101. On to `O=C(CSc1ccc(-c2ccco2)nn1)c1ccc(F)cc1`, for which the z-score came to -0.0218.

Consider `CC(C)c1ccc2c(c1)C1(NN=C(c3ccccc3)S1)C(=O)N2` (stereo not drawn), for which the z-score was 0.979. Next, `COC(=O)c1cc2c(s1)-c1ccccc1OC2`: -0.0119; `O=C(NC(=S)Nn1cnc2c(cnn2-c2ccccc2)c1=O)c1ccccc1`: -0.101; `CC(C)CNC(=S)NC(=O)c1ccc(Cl)cc1Cl`: 13.8 (active). `N#CC1(Cc2ccc(Cl)cc2)c2ccccc2C=CN1C(=O)c1ccccc1` (stereo not drawn) gave a z-score of -0.14. In turn, `O=C(NC(=S)NCC1CCCO1)c1ccc([N+](=O)[O-])cc1` (stereo not drawn) came in with a z-score of -0.067.

Take `CCOC(=O)c1c(C)[nH]c(=S)c(C#N)c1-c1ccc(Cl)cc1`: the z-score was 3.4 (active). In turn, `Cc1ccc(C(=O)NN(C)c2nc3ccccc3nc2C(F)(F)F)cc1` had a z-score of 0.198.

Turning to `O=C1CC(C(=O)Nc2ccc(Br)cc2)C2(CCCC2)O1` (stereo not drawn), the z-score was found to be 2.34.
